# In the library only some 19% were active in any assay of this set; here they are far more common.
# HT1080-NT tox: qHTS for induction of synthetic lethality in tumor cells producing 2HG: qHTS for the HT-1080-NT fibrosarcoma cell line; HT-1080-NT fibrosarcoma viability, CellTiter-Glo ATP luminescence, 48 h; Potency, µM (doses to about 46.1 µM), inactives show at the highest dose activity, negative = less viability, hits mostly cytotoxic; 360,000 compounds, 1.6% hits; AID 686970, 2013;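 further: NT is the 2HG producing partner of a matched IDH1 knockdown line; 0% = DMSO-treated cells and -100% = media-only wells without cells; nearly all actives have a fitted effect of over 55% in size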
#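 Viability of the 2HG-overproducing fibrosarcoma line after 48 hours of compound exposure at 37 degrees C was determined by luminescence with CellTiter-Glo, and concentration-effect curves were then fitted and categorized.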
# KB-V1 MDR tox: qHTS assay for MDR1-selective chemotherapeutics: Primary screen using the drug-selected MDR subline cells KB-V1; KB-V1 MDR cells viability, CellTiter-Glo, 72 h; 400,000 compounds, 3.4% hits; AID 1347076, 2019; Potency, µM (top dose mostly 46.1 µM), actives largely listed as cytotoxic; further: nearly all actives have a fitted effect of over 60% in size
#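 Luminescent ATP read-out (CellTiter-Glo, 10 min) measures survival of drug-selected KB-V1 MDR cells after 72 h, 37 degrees C compound exposure. Medium: phenol-red-free DMEM, 10% FBS. Values from fitted concentration-response curves.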
# DT40 TDP1 no CPT: qHTS for Inhibitors of human tyrosyl-DNA phosphodiesterase 1 (TDP1): qHTS in cells in absence of CPT. DT40 Tdp1-/- hTDP1 cells, no CPT, ATP luminescence, 48 h. Potency, µM (series often up to 46.2 µM), for the others: at the highest dose activity change, negative = growth inhibition, most hits filed as inhibitors. 420,000 compounds, 15% hits. AID 686978, 2013; further: nearly all actives have a fitted effect of over 55% in size
#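 Compound effects on proliferation are scored in DT40 Tdp1-/-;hTDP1 cells in the absence of CPT. ATP levels (CellTiter-Glo luminescence) are recorded after a ≥48 hr, 37 °C incubation.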
# KB-3-1 tox: qHTS assay for MDR1-selective chemotherapeutics: Primary screen using the parental adenocarcinoma cell KB-3-1. KB-3-1 viability, CellTiter-Glo ATP luminescence, 72 h. Potency, µM (highest dose often 46.1 µM), most hits filed as cytotoxic. 400,000 compounds, 1.4% hits; further: nearly all actives have a fitted effect of over 60% in size
#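 Viability of parental KB-3-1 cells, measured by CellTiter-Glo luminescence, followed a 72 h incubation at 37 °C with pinned compounds in phenol-red-free DMEM containing 10% FBS.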
# HT1080 IDH1KD tx: qHTS for induction of synthetic lethality in tumor cells producing 2HG: qHTS for the HT-1080-IDH1KD cell line; Potency, µM (top dose mostly 46.1 µM), without a hit: top-dose activity, negative = toxicity, actives largely listed as cytotoxic; HT-1080 IDH1 knockdown viability, ATP luminescence, 48 h; 360,000 compounds, 2% hits;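 further: 0% = DMSO wells and -100% = cell-free medium wells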
#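 Viability of IDH1-knockdown HT-1080 fibrosarcoma cells was assessed by CellTiter-Glo after 48 h at 37 °C with titrated compound; concentration-effect curves were classified by fit quality and response size.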
# TDP1 cell CPT: qHTS for Inhibitors of human tyrosyl-DNA phosphodiesterase 1 (TDP1): qHTS in cells in presence of CPT. 420,000 compounds, 12% hits. AID 686979, 2013. chicken DT40 Tdp1-/-;hTDP1 cells + 20 nM CPT, ATP luminescence, 48 h. Potency, µM (series often up to 46.2 µM), without a hit: top-dose activity change, negative = growth inhibition, usual class: inhibitors; further: nearly all actives have a fitted effect of over 55% in size
#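 Chicken DT40 Tdp1-/- cells complemented with human TDP1, 400 cells/well, exposed to compounds plus 20 nM camptothecin for at least 48 h at 37 C; viability read as ATP content by CellTiter-Glo luminescence.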
# Starred values were filed as active, the others as inactive; i = inactive; ? = inconclusive; . = no result shown; [ ] = another dose, or the depositor's remark. The call rests on the fitted dose curve; in most records, active means well fitted curve in the direction sought with a large enough effect; inconclusive means small, poorly fitted or top-dose-only effect, or another doubt; inactive means no such curve, though single readings can be large; an effect the other way counts as inactive or inconclusive. Unless noted, on the % scale 0 is the no-effect control and ±100 the full control effect; potency means the concentration at half of the fitted maximal effect.
SMILES,HT1080-NT tox,KB-V1 MDR tox,DT40 TDP1 no CPT,KB-3-1 tox,HT1080 IDH1KD tx,TDP1 cell CPT
CCSc1nn(CC(=O)Nc2cccc(CC)c2)c(N)c1S(=O)(=O)c1ccccc1,.,i,15µM*,?,.,?
COc1ccc(CNC(=O)CN2CCN(c3ccccc3O)CC2)cc1OC,4%,i,0%,i,0%,-16%
Cc1sc(NC(=O)CS(=O)(=O)c2ccccc2)c(C#N)c1C,-9%,i,-28%,i,0%,-24%
Cc1ccc(Nc2nnc(-c3ccc(C)c(S(N)(=O)=O)c3)c3ccccc23)cc1,.,i,.,i,.,.
CC1(C)Cc2c(cnn2-c2ccc(F)cc2)C(NC(=O)CCN2CCCC2=O)C1 (centres undefined),4%,i,?,i,0%,18µM*
COc1cc(OC)cc(C2=Cc3ccc(OC)cc3C(CC(C)=O)N2c2ccc(-c3cccs3)cc2)c1 (centres undefined),-2%,i,8.2µM*,7.3µM*,-12%,21µM*
CCOc1ccccc1C(=O)NC(C(=O)NCc1ccccc1OC)C(C)C (centres undefined),9%,?,16µM*,i,8%,?
COc1ccc(Cl)cc1NC(=O)N1CC(=O)Nc2sc3c(c2C1c1ccccc1)CCCC3 (centres undefined),.,i,?,i,.,?
Cc1ccccc1CS(=O)(=O)c1nnc([C@H](CC(C)C)NC(=O)OC(C)(C)C)o1,11µM*,i,2.8µM*,?,4µM*,2.2µM*
O=C(C=Cc1ccccc1)CC(c1ccccc1)N1CCOCC1 (centres undefined),4.1µM*,i,3.3µM*,?,?,4.1µM*
O=C(Nc1ccc(F)cc1F)C(Cc1ccccc1)N1Cc2ccccc2C1=O (centres undefined),.,.,-21%,.,.,?
COc1ccc(-c2cc(NC(C)=O)c3ncc(-c4ccc(F)cc4)n3c2)cc1OC,-3%,i,15µM*,i,-20%,23µM*
CCc1nc(N2CCN(C(=O)c3ccccc3)CC2)c(C#N)c2c1COC(C)(C)C2,-3%,?,15µM*,?,-6%,18µM*
CCOC(=O)N1CCN(C(=O)CN(c2cccc(C)c2)S(=O)(=O)c2ccc(C)cc2)CC1,8%,?,-10%,i,-2%,-7%
Cc1ccc(NC(=O)c2ccc(Cl)c(S(=O)(=O)N3CCc4ccccc43)c2)nc1,?,?,26µM*,?,-10%,?
CCOc1ccc(Br)cc1S(=O)(=O)Nc1ccc(NC(=O)c2ccccc2C)cc1,-5%,i,-12%,i,-3%,-14%
CC1(C)CC2CC(C)(CN2S(=O)(=O)c2cccc(C(N)=O)c2)C1 (centres undefined),-1%,i,?,i,-12%,-30%
CCN(C(=O)c1cc2c(=O)n(CC)c3ccccc3c2s1)c1cccc(C(F)(F)F)c1,.,i,9.2µM*,i,.,9.2µM*
Cc1ccc(OC(C)C(=O)N(Cc2cccs2)C2CCS(=O)(=O)C2)cc1C (centres undefined),-1%,i,-24%,i,-2%,-19%
COc1ccc(-c2cc(C(F)(F)F)nc(SCC(=O)N(C)Cc3cnn(C)c3C)n2)cc1OC,13%,i,16µM*,?,15%,16µM*
CCC(=O)c1ccc(OCC(=O)N(CC)CC(=O)Nc2ccccc2OC)cc1,-1%,16µM*,-8%,i,11%,-30%
COc1ccc(NC(=O)C2CCN(S(=O)(=O)c3cn(C)cn3)CC2)cc1Cl,.,.,-15%,.,.,-17%
COc1ccc(S(=O)(=O)N2CCCC2CNC(=O)C(=O)Nc2ccc(F)cc2)cc1 (centres undefined),-2%,i,?,i,-6%,?
Cn1cccc1-c1nc2ccc(NC(=O)c3cccs3)cc2[nH]1,-9%,?,16µM*,i,-12%,?
CCC(=O)N(Cc1ccco1)c1nc(-c2ccc(OC)cc2)cs1,7%,i,-6%,i,3%,-14%
SMILES,HT1080-NT tox,KB-V1 MDR tox,DT40 TDP1 no CPT,KB-3-1 tox,HT1080 IDH1KD tx,TDP1 cell CPT
CCOc1ccc(N2CC(c3nc4ccccc4n3CCOc3ccccc3OC)CC2=O)cc1 (centres undefined),.,i,23µM*,i,.,?
N#Cc1ccccc1NC(=O)CSC1=Nc2ccccc2C2CC=NN12 (centres undefined),-15%,i,23µM*,i,-12%,15µM*
CCOC(=O)[C@]12CCC=C1N(Cc1ccc3c(c1)OCO3)C(=O)[C@H](CC(=O)NCCCN1CCCC1=O)C2,13%,?,-1%,i,0%,6%
CC(=O)Nc1ccc(NC(=O)C2Cc3c(-c4ccc5c(c4)OCO5)ccnc3O2)cc1 (centres undefined),19%,i,-6%,i,27%,-7%
CC1(C)Cc2c(cnn2-c2cccc(F)c2)C(NC(=O)CCN2CCCC2=O)C1 (centres undefined),-13%,i,-17%,i,-2%,-30%
COCCNC(=O)c1ccc2c(=O)n(Cc3ccco3)c(SCC(=O)NC3CCCCC3)nc2c1,-1%,i,1%,i,4%,-15%
O=C1CC(NNc2ccccc2)C(=O)N1c1ccccc1 (centres undefined),?,i,-29%,i,?,-25%
CCN1CCN(C(=O)c2ccc3c(c2)N(Cc2ccccc2F)C(=O)c2ccccc2S3=O)CC1 (centres undefined),.,i,?,i,.,-2%
O=C(CN(Cc1ccc(F)cc1)S(=O)(=O)c1ccccc1)N1CCCCC1,0%,?,16µM*,i,0%,?
CC(C)(C)OC(=O)N1CCC[C@H]1c1nnc(SCc2ccc(Cl)cc2)o1,14%,?,21µM*,i,1%,?
CCCCN(C)C(=O)CN1C(=O)c2cccnc2Oc2ccc(Cl)cc21,.,i,?,i,.,-27%
COc1cccc(CSc2nc3n(n2)C(CC(C)C)C(C(=O)Nc2ccccc2OC)=C(C)N3)c1 (centres undefined),.,i,13µM*,i,.,18µM*
